NOMO-1 viab: STK33 inhibitor candidate reducing NOMO-1 cell viability | NOMO-1 AML viability, CellTiter-Glo luminescence, 72 h | hit rate 7.5% among 37,000 | AID 2330 | inhibition, % (test concentration not listed); in the data active means inhibition above about 80%; inconclusive means no clear call, values can overlap the other calls
PD-1 reversal: activators reversing PD-1 mediated T-cell inhibition. primary human CD4 T cells, PD-L1 beads, CellTiter-Glo 96 h. activation, % (no concentration beside the values). 29,000 tested, under 10 active; call rule not given here;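 further: 0% = median vehicle wells and 100% = positive control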
STK33 inh: inhibitors of human STK33 kinase | hit rate 0.44% among 27,000 | AID 2322 | inhibition, % at 12.5 µM | ADP-Glo luminescence, MBP substrate; in the data active means inhibition above about 20%; inconclusive means no clear call, values can overlap the other calls
Target sequence (Q9BYT3 whole entry, looked up): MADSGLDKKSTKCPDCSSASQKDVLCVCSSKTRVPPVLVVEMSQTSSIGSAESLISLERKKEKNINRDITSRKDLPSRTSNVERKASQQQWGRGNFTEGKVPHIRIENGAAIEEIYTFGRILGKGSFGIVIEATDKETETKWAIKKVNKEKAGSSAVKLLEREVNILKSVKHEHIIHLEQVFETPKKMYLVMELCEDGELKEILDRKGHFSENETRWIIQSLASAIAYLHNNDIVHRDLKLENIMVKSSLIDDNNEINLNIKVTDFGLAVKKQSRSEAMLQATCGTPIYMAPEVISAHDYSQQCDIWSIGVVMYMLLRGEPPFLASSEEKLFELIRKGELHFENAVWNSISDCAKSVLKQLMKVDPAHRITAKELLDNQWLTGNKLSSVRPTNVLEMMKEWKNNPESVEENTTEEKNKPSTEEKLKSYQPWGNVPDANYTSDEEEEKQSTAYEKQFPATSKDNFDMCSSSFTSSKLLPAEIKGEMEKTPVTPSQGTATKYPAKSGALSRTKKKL
An asterisk follows results filed as active; ? = inconclusive; · = no result given. Many of the other results were omitted from the sample, so hits are more common in it than they were.

SMILES | NOMO-1 viab | PD-1 reversal | STK33 inh
C[C@H](CO)N1C[C@H](C)[C@@H](CN(C)Cc2ccc(-c3ccccc3)cc2)Oc2ccc(NC(=O)Nc3ccc(C(F)(F)F)cc3)cc2C1=O | 122* | -1 | ·
Clc1ccc(OCCCCSc2ncccn2)cc1 | -3 | 1 | 1
CCOc1ccc(NC(=O)CSc2nc(N)c3c4c(sc3n2)COC(C)(C)C4)cc1 | -2 | · | 2
C[C@H]1CN([C@@H](C)CO)C(=O)c2cc(NC(=O)NC3CCCCC3)ccc2O[C@@H]1CN(C)Cc1ccccc1 | -1 | 1 | ·
Cc1cc(C(C)(C)C)c(O)c(C(C)(C)C)c1 | 47 | · | -9
NCCCCCNC(=O)[C@@H]1C[C@@H]2C(=O)N3CCC[C@H]3C(=O)N2[C@@H]1c1ccc(O)cc1 | · | · | 7
c1ccc(-c2nnc(-c3cccc4ccccc34)o2)cc1 | 27 | 0 | ·
C[C@H]1CN([C@@H](C)CO)C(=O)c2cccc(NC(=O)Nc3ccc(C(F)(F)F)cc3)c2O[C@H]1CN(C)Cc1ccc(C(=O)O)cc1 | 7 | 2 | ·
CO[C@@]12[C@@H]3NC3CN1C1=C(C(=O)C(N)=C(C)C1=O)[C@@H]2COC(N)=O (stereo partly specified) | 106* | · | 3
Cc1noc(C)c1S(=O)(=O)Nc1cccc2c1O[C@H](CN(C)Cc1ccc(C(=O)Nc3ccccc3N)cc1)[C@H](C)CN([C@@H](C)CO)C2=O | 137* | -2 | ·
C[C@@H]1CN([C@H](C)CO)C(=O)c2cccc(NC(=O)CCCCCC(=O)Nc3ccccc3N)c2O[C@@H]1CN(C)Cc1ccccc1 | 48 | 1 | ·
C[C@H](CO)N1C[C@H](C)[C@H](CN(C)Cc2ccncc2)Oc2c(NC(=O)Nc3ccc(C(F)(F)F)cc3)cccc2C1=O | 10 | 1 | ·
COc1ccc(CN(C)C[C@@H]2Oc3ccc(NC(=O)Nc4ccccc4)cc3CC(=O)N([C@H](C)CO)C[C@H]2C)cc1 | -5 | 0 | -3
NCCCCNS(=O)(=O)c1ccc2ccccc2c1 | 1 | 1 | 0
C[C@@H]1CN([C@@H](C)CO)C(=O)c2cccc(NC(=O)CCCCCC(=O)Nc3ccccc3N)c2O[C@H]1CN(C)CC1CC1 | 128* | 0 | ·
CCOC(=O)c1sc(SC)c2c1CC(c1ccc(OC)cc1)CC2=O (stereo unspecified) | -11 | 0 | ·
C[C@@H]1CN([C@H](C)CO)C(=O)c2cc(NS(=O)(=O)c3ccc(F)cc3)ccc2O[C@@H]1CN(C)Cc1ccc(C(F)(F)F)cc1 | 112* | -1 | ·
COc1ccc(OC)c(C(=O)CSc2nnc(-c3ccccn3)n2-c2ccc(C)cc2)c1 | 0 | 2 | 2
COC(=O)c1ccccc1NC(=O)Cc1coc2c(C)c(C)ccc12 | 25 | · | -1
COc1ccc(C)cc1NC(=O)CN1C(=O)c2cccc3cccc1c23 | 57 | · | 4
COc1ccc(OC)c(NC(=O)COc2ccc3c4c(c(=O)oc3c2)CCCC4)c1 | 8 | 1 | 0
Cn1c(=O)c2c(ncn2CCCN)n(C)c1=O | 26 | · | -2
COc1ccccc1OC(=O)NC(C)C | -4 | 0 | ·
C[C@@H]1CN([C@@H](C)CO)C(=O)c2cccc(NC(=O)CCCCCC(=O)Nc3ccccc3N)c2O[C@@H]1CN(C)Cc1ccc(C(F)(F)F)cc1 | 119* | 2 | ·
Cc1cc(OCC(=O)Nc2cccc(NC(=O)c3cccc(Cl)c3)c2)ccc1Cl | 71 | 1 | 0
SMILES | NOMO-1 viab | PD-1 reversal | STK33 inh
C[C@@H]1CN([C@@H](C)CO)C(=O)c2cc(NS(=O)(=O)c3ccc(F)cc3)ccc2O[C@H]1CN(C)Cc1ccc(C(=O)Nc2ccccc2N)cc1 | ? | 0 | ·
COC(=O)Nc1nc2ccc(S(=O)c3ccccc3)cc2[nH]1 (stereo unspecified) | 102* | · | 2
Cc1cc(C(F)F)n2nc(C(=O)Nc3cnn(Cc4ccc(Cl)cc4Cl)c3)nc2n1 | -2 | 2 | -3
COc1ccc(CN(C)C[C@@H]2Oc3c(NC(=O)Nc4ccc(OC)cc4)cccc3C(=O)N([C@@H](C)CO)C[C@@H]2C)cc1 | 15 | 1 | ·
C[C@@H]1CN([C@@H](C)CO)C(=O)c2cccc(NC(=O)Nc3ccccc3)c2O[C@@H]1CN(C)Cc1ccc(Cl)c(Cl)c1 | 116* | -3 | ·
C=C1CCC(O)/C(C)=C\CC(C(C)C)C(OC2OC(COC(C)=O)C(O)C(O)C2O)C1 (stereo unspecified) | 0 | 1 | 0
COC(=O)c1ccc(Cl)c(NC(=O)CSc2nc(-c3ccccc3)cc(C(F)(F)F)n2)c1 | 113* | -2 | 4
CN(C)CC#CC1(O)CCCCC1 | 15 | 0 | ·
COc1ccc(C2OCC3C2CO[C@H]3c2ccc(OC)c(OC)c2)cc1OC (stereo partly specified) | 3 | 2 | 0
Cc1cc(C)c(C#N)c(SCCS(=O)(=O)c2nc3ccccc3s2)n1 | 128* | -13 | 3
C[C@@H]1CN([C@H](C)CO)C(=O)Cc2cc(NC(=O)Nc3cccc4ccccc34)ccc2O[C@H]1CN(C)Cc1ccc(C(F)(F)F)cc1 | 105* | · | 2
C[C@@H]1CN([C@H](C)CO)C(=O)c2cc(NS(=O)(=O)c3ccc(Cl)cc3)ccc2O[C@@H]1CN(C)Cc1ccc(C(F)(F)F)cc1 | 116* | -2 | ·
COc1ccc([N+](=O)[O-])cc1N(CC(=O)Nc1cccc(C(F)(F)F)c1)S(C)(=O)=O | 25 | 3 | -3
C[C@H]1CN([C@@H](C)CO)C(=O)c2cc(NS(=O)(=O)c3ccc(Cl)cc3)ccc2O[C@@H]1CN(C)Cc1ccc(Cl)c(Cl)c1 | 100* | -4 | 5
c1ccc(COc2ccc(NCCc3ccncc3)cc2)cc1 | 49 | 1 | ·
O=C(O)C1CC(c2ccccc2)=C(c2ccccc2)CC1C(=O)c1ccccc1 (stereo unspecified) | 13 | 0 | ·
C[C@@H]1CN([C@H](C)CO)C(=O)c2cc(NC(=O)CCCCCC(=O)Nc3ccccc3N)ccc2O[C@H]1CN(C)Cc1ccc(-c2ccccc2)cc1 | 69 | 1 | ·
C[C@@H]1CN([C@@H](C)CO)C(=O)c2cc(NC(=O)Nc3ccc(C(F)(F)F)cc3)ccc2O[C@H]1CN(C)Cc1ccc(-c2ccccc2)cc1 | 118* | · | ·
C[C@H](CO)N1C[C@H](C)[C@@H](CN(C)S(=O)(=O)c2ccc(Cl)cc2)Oc2c(NC(=O)c3nc4ccccc4s3)cccc2C1=O | 117* | -6 | ·
O=C(CCSc1nnc(-c2cccc([N+](=O)[O-])c2)o1)Nc1ccc(Br)cc1 | 32 | · | -5
CC1CCc2nc(NC(=O)c3ccc(Cc4ccccc4)cc3)sc2C1 (stereo unspecified) | ? | 0 | ·
C[C@H](CO)N1C[C@H](C)[C@H](CN(C)Cc2ccc(Oc3ccccc3)cc2)Oc2ccc(NC(=O)Cc3cn(C)c4ccccc34)cc2C1=O | 60 | -3 | ·
Cc1nc(SCC(=O)Nc2oc(-c3ccccc3)c(-c3ccccc3)c2C#N)nc2c1CCCC2 | -21 | · | 3
COc1ccc(C2=CC(c3ccccc3)c3ccccc3O2)cc1OC (stereo unspecified) | -5 | 1 | ·
CC1(C)N=C(NS(=O)(=O)c2cc(C(F)(F)F)cc(C(F)(F)F)c2)N(c2ccccc2)O1 | 14 | -1 | ·
C[C@@H]1CN([C@H](C)CO)C(=O)c2cc(NC(=O)NC3CCCCC3)ccc2O[C@@H]1CN(C)Cc1ccc(-c2ccccc2)cc1 | 87* | · | ·
COc1ccc(S(=O)(=O)NCc2ccco2)cc1[N+](=O)[O-] | -2 | 0 | 1

Assay outcomes from PubChem BioAssay.
